# PubChem BioAssay (NCI)
# The panel holds about 83,000 compounds, 20% with a hit somewhere; the sample as a whole holds those more often.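 Treatment: one concentration, 48 hours, 96-well format. Scoring: percent growth, with anything below 10 considered active.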 The source made the active and inactive calls.
# Tested on: NCI-H226 lung
# Assay: NCI-60 one-dose screen, 48 h (100 = growth as untreated, 0 = no growth, -100 = all killed)
# Details: 10 µM unless noted
row,Compound,growth
1,O=C(CCl)c1ccc([N+](=O)[O-])o1,42.9% (inactive)
2,CCCCCSC1C2C(=O)C(Br)=CC13CCNc1c(O)c4c5c(c13)=[N+]2CCC=5C=N4 (stereo not drawn),-5.15% (active)
3,COc1ccc(C/C(C)=C(\c2ccc(OCCN3CCOCC3)cc2)c2ccc(OC(=O)Cc3ccccc3)cc2)cc1,-26.6% (active)
4,Cn1cc(-c2csc(-c3cn(CCCCN4CCCCC4)c4ccc(F)cc34)n2)c2cccnc21,74.6% (inactive)
5,COc1ccc2c(c1)c(-c1nc(-c3cn(C)c4ncccc34)cs1)cn2CCCCN1CCCCC1,56.6% (inactive)
6,C[n+]1c(/C=C/c2ccc(N(CCCl)CCCl)cc2)sc2ccccc21,73.7% (inactive)
7,C=CC[Se]C(=O)c1ccccc1OC(C)=O,28.1% (inactive)
8,CC(=O)OC1CCC2C3CCC4=C/C(=N/OC(=O)c5ccc(N(CCCl)CCCl)cc5)CCC4(C)C3CC(C)C12 (stereo not drawn),94% (inactive)
9,CCCCCCCC[n+]1ccc2ccccc2c1,61.4% (inactive)
10,Cn1cccc1C1CC(=O)N(CCC[Se]C#N)C1=O (stereo not drawn),-46.1% (active)
11,C[Se]C(=O)c1ccccc1OC(C)=O,6.57% (active)
12,O=C1Nc2ccccc2C2c3cccn3-c3ccccc3CN12 (stereo not drawn),78.2% (inactive)
13,CCOC(=O)[C@@H](C)C[C@H](Cc1ccccc1)NC(=O)c1csc([C@@H](C[C@H](C(C)C)N(C)C(=O)[C@H](CCC(C)C)NC(=O)[C@H]2CCCCN2C)OC(C)=O)n1,27.7% (inactive)
14,COC(=O)[C@H](C[C@H](Cc1ccccc1)NC(=O)c1csc([C@@H](C[C@H](C(C)C)N(C)C(=O)[C@@H](NC(=O)[C@H]2CCCCN2C)C(C)C)OC(C)=O)n1)NC(=O)OCc1ccccc1,-42.6% [8.5 µM] (active)
15,CC1(C)N=C(N)N=C(N)N1c1ccc(OCCCNC(=O)Nc2ccc(S(=O)(=O)F)cc2)c(Cl)c1,40.1% (inactive)
16,O=C(CN1CCN(C(=O)c2ccco2)CC1)Nc1ccc(Cl)cc1C(=O)c1ccccc1Cl,95.1% (inactive)
17,Cc1cc(N(CCCl)CCCl)ccc1C=Nc1ccccc1-c1ccccc1,-38.8% (active)

row,Compound,growth
1,Cn1cc(-c2csc(-c3cn(CCN4CCOCC4)c4ccccc34)n2)c2cccnc21,41.4% (inactive)
2,CCOC(=O)[C@@H](C)C[C@H](Cc1ccccc1)NC(=O)c1csc([C@@H](C[C@H](C(C)C)N(C)C(=O)[C@H](CC)NC(=O)[C@H]2CCCCN2C)OC(C)=O)n1,65.2% (inactive)
3,ClC1=C(Cl)C(Cl)(C2(Cl)C(Cl)=C(Cl)C(Cl)=C2Cl)C(Cl)=C1Cl,-81.5% (active)
4,O=C([O][Hg][CH2]C1OCCOC1[CH2][Hg][O]C(=O)c1ccccc1)c1ccccc1 (stereo not drawn),118% (inactive)
5,COc1ccc([As]=[As]c2ccc(OC)c(NCS(=O)(=O)O)c2)cc1NCS(=O)(=O)O (stereo not drawn),61.9% (inactive)
6,[Cl][Hg][n]1c(-c2ccco2)nc2ccccc21,97.5% (inactive)
7,CCC[CH2][Sn]([CH2]CCC)([CH2]CCC)[O]c1ccc(Cl)cc1Cl,-86.5% (active)
8,NC(CCl)CCl,94.6% (inactive)
9,CN1CCC(c2c[nH]c3ccccc23)C1 (stereo not drawn),106% (inactive)
10,CCCCCCCCCCCCCCCCCC1OC[C@@H](COC(=O)O[C@@H](C(=O)O[C@H]2C[C@@]3(O)[C@@H](OC(=O)c4ccccc4)[C@@H]4[C@]5(OC(C)=O)CO[C@@H]5C[C@H](O)[C@@]4(C)C(=O)[C@H](OC(C)=O)C(=C2C)C3(C)C)[C@@H](NC(=O)c2ccccc2)c2ccccc2)O1 (stereo partly drawn),83.4% (inactive)
11,CC1=C([Te]c2ccc(O)cc2)C(=O)c2ccccc2C1=O,-35.4% (active)
12,O=C1NC(=O)C(=Cc2cn(CCCCCCn3c4ccccc4c(=O)c4ccccc43)c3ccccc23)C(=O)N1,67.2% (inactive)
13,CC(C)OC(=O)[C@H](C)NP(=O)(Oc1ccccc1)C1CCCN(O)C1=O (stereo partly drawn),70.9% (inactive)
14,CCCCCCC(=O)NC1=C(N2CC2)C(=O)C(NC(=O)CCCCCC)=C(N2CC2)C1=O,75% (inactive)
15,COc1ccc(/C=C\c2cc(OC)c(OC)c(OC)c2)cc1NS(=O)(=O)c1ccc(Cl)cc1,70.9% (inactive)
16,CC[C@H](C)[C@H](NC(=O)[C@H]1CCCCN1C)C(=O)N(C)[C@H](CC(=O)c1nc(C(=O)N[C@@H](Cc2ccccc2)C[C@H](C)C(=O)O)cs1)C(C)C,92.3% (inactive)
